Shown is part of a subset that was picked to be rich in hits.
DT40 TDP1 no CPT = qHTS for Inhibitors of human tyrosyl-DNA phosphodiesterase 1 (TDP1): qHTS in cells in absence of CPT | DT40 Tdp1-/- hTDP1 cells, no CPT, ATP luminescence, 48 h | Potency, µM (doses to about 46.2 µM), for inactives: top-dose activity change, negative = growth inhibition, hits mostly inhibitors | 420,000 tested, 15% active; also: potency is read from the fitted curve at half-maximal effect; nearly all actives have a fitted effect of over 55% in size
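Cells were dispensed at 400 per well, compounds added by pin tool, plates incubated ≥48 hr at 37 °C, then CellTiter-Glo added for 30 min at room temperature before luminescence reading. Line: DT40 Tdp1-/- complemented with hTDP1; camptothecin omitted.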
HT1080-NT tox = kills 2HG-producing HT-1080-NT fibrosarcoma cells. Potency, µM (doses to about 46.1 µM), for the others: at the highest dose activity, negative = less viability, usual class: cytotoxic. 360,000 tested, 1.6% active. HT-1080-NT fibrosarcoma viability, CellTiter-Glo ATP luminescence, 48 h;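 also: NT is the 2HG producing partner of a matched IDH1 knockdown line; potency is read from the fitted curve at half-maximal effect; 0% = DMSO-treated cells and -100% = media-only wells without cells; nearly all actives have a fitted effect of over 55% in size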
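750 cells/well, RPMI + 5% FBS; 2 h settle, compound pin-transfer, 48 h at 37 degrees C. CellTiter-Glo 10 min RT, luminescence. Normalized to DMSO and media-only wells.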
12-LOX inh = ALOX12 (human) lipoxygenase inhibition. AID 1671190. 580,000 tested, 1.1% active. purified 12hLO, xylenol orange hydroperoxide absorbance. Potency, µM (titrated, usually from 108 µM), for inactives: top-dose activity change, negative = inhibition, most hits filed as inhibitors; also: potency is read from the fitted curve at half-maximal effect
Target sequence (P18054 whole entry, looked up): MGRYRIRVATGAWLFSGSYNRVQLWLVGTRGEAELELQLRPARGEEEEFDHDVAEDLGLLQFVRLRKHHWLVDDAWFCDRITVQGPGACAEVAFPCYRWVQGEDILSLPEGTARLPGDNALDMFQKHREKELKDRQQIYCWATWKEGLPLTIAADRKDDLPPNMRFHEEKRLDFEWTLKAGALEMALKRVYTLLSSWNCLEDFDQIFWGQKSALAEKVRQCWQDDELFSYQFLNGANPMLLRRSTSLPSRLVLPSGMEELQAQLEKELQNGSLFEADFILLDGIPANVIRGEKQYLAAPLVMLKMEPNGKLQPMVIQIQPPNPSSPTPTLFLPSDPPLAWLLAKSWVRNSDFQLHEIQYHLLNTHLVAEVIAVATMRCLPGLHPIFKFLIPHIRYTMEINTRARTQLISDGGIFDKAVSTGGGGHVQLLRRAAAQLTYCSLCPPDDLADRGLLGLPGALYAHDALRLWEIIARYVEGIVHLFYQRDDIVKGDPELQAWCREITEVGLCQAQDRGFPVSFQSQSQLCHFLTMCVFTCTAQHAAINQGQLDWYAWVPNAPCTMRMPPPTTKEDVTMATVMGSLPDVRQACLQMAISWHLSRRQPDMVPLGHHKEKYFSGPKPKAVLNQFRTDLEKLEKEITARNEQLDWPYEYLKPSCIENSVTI
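Hydroperoxide product was detected by ferrous iron/xylenol orange as the 573 to 405 nm absorbance ratio. Arachidonic acid at 40 uM (final) was turned over for 30 min at room temperature by 150 nM human 12hLO, pH 7.0 Hepes buffer, after 15 min compound preincubation.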
IL1B secr inh = inhibitors of inflammasome signaling (IL-1 beta secretion); THP-1 LPS/ATP IL-1B secretion, AlphaLISA, 16 h; hits give low values; 360,000 tested, 4.7% active; activity change, % at 57.5 µM; in the data active = activity change below about -50%; inconclusive = mostly about -30% to -49%
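Secreted IL-1B measured by AlphaLISA bead assay after 16 h compound exposure of THP-1 cells; compounds (final up to 57.5 uM) added 1 h before LPS (250 ng/mL) and ATP (1.25 mM) stimulation; lower signal means less secretion.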
TDP1 cell CPT = growth inhibition of DT40 Tdp1-/-;hTDP1 cells with camptothecin (screen for TDP1 inhibitors) | chicken DT40 Tdp1-/-;hTDP1 cells + 20 nM CPT, ATP luminescence, 48 h | Potency, µM (highest dose often 46.2 µM), inactives show top-dose activity change, negative = growth inhibition, usual class: inhibitors | 420,000 tested, 12% active | AID 686979; also: potency is read from the fitted curve at half-maximal effect; nearly all actives have a fitted effect of over 55% in size
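Chicken DT40 Tdp1-/- cells stably complemented with human TDP1 were seeded at 400 cells/well in medium containing 20 nM camptothecin, exposed to pin-transferred compounds, and grown at 37 °C for at least 48 hr. Viability was read as ATP luminescence.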
HT1080 IDH1KD tx = kills HT-1080 cells with IDH1 knockdown | Potency, µM (series often up to 46.1 µM), inactives show at the highest dose activity, negative = toxicity, hits mostly cytotoxic | HT-1080 IDH1 knockdown viability, ATP luminescence, 48 h | 360,000 tested, 2% active;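 also: potency is read from the fitted curve at half-maximal effect; 0% = DMSO wells and -100% = cell-free medium wells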
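Assay cells: HT-1080 with IDH1 knockdown, 750 per well, RPMI/5% FBS. Exposure: 48 h at 37 °C following 2 h pre-incubation. Read: CellTiter-Glo luminescence; fitted concentration-response, curve class assigned.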
Starred values were filed as active, the others as inactive; u = inconclusive; x = no result given; [ ] = dose if it differs, or a comment. Unless noted, calls follow the shape of the dose curve; as a rule, active = well fitted curve in the direction sought with a large enough effect; inconclusive = small, poorly fitted or top-dose-only effect, or another doubt; inactive = no such curve, though single readings can be large; an effect the other way counts as inactive or inconclusive. Unless noted, % is scaled to controls: 0 for no effect and ±100 for the full control effect.

SMILES	DT40 TDP1 no CPT	HT1080-NT tox	12-LOX inh	IL1B secr inh	TDP1 cell CPT	HT1080 IDH1KD tx
COC(=O)C1=C(c2ccc(OC(F)(F)F)cc2)C[C@@H]2CC[C@H]1N2C(=O)N1CCc2cc(OC)c(OC)cc2C1	x	x	-10.1%	x	x	x
O=C(COC(=O)Cc1ccccc1)NNC(=O)c1ccc([N+](=O)[O-])cc1	11.8%	-7.5%	-6.4%	9.9	-13.2%	-5.0%
O=C(COc1ccc(S(=O)(=O)N2CCCCC2)cc1)N1CCN(Cc2ccccc2)CC1	u	1.3%	0.0%	9.4	u	-1.2%
COc1ccc(C(=O)N2Cc3cnnn3-c3ccccc3C2C#N)cc1 (stereo not drawn)	-13.6%	16.0%	-4.0%	-0.1	-11.6%	12.0%
O=C(CCc1nc(C2=CCN(Cc3cccc(Cl)c3)CC2)no1)Nc1ccccc1F	11.6µM*	x	-12.6%	x	14.6µM*	x
COc1ccc(-c2ccc3n2Cc2cnnn2-c2ccccc2-3)cc1	u	-6.3%	-7.8%	-8.6	u	-1.9%
ClCCN1CCN(c2ccnc3cc(Cl)ccc23)CC1	14.6µM*	-9.0%	-13.7%	-50.1*	13µM*	-9.3%
O=c1oc2ccccc2cc1-c1cn2cc(Cc3ccc(F)cc3)sc2n1	2.06µM*	x	-5.4%	x	5.17µM*	x
C[C@]12CC[C@H](O)C[C@@H]1CC[C@H]1[C@H]3CCC(=O)[C@@]3(C)CC[C@@H]12	18.4µM*	-0.8%	-15.1%	-24.7	u	-1.0%
N#CC1c2ccccc2-n2nncc2CN1Cc1cc(Cl)cc(Cl)c1 (stereo not drawn)	1.84µM*	8.2µM*	u	-102.2*	1.64µM*	6.51µM*
COc1cc2c(c(OC)c1OC)-c1ccc(O)cc1[C@@H](NC(C)=O)CC2	0.164µM*	0.0326µM*	-1.6%	50.2	0.231µM*	0.0164µM*
COP(=O)(OC)c1nc(-c2cccc3ccccc23)oc1NCCc1ccccc1	u	u	-25.8%	-95.3*	u	u
N#Cc1ccc(NC(=S)N2Cc3cc(Br)ccc3-n3nncc3C2)cc1	x	x	-2.9%	x	x	x
CC(C(O)c1ccccc1)N(C)CCOC(c1ccccc1)c1ccccc1 (stereo not drawn)	15µM*	x	-13.3%[22.9 µM]	x	11.9µM*	x
COC(=O)C1=C(c2ccc(C(C)=O)cc2)C[C@@H]2CC[C@H]1N2C(=O)N1CCOCC1	u	0.0%	-11.4%	12.8	-22.4%	0.0%
CC(C)C[C@@H](CN(N=O)[C@@H](Cc1ccccc1)CN(C)N=O)N(CCc1ccccc1)N=O	u	5.3%	-1.7%	2.2	u	11.0%
COc1ccc(NC(=O)N2[C@H]3CC[C@@H]2c2cnc(C)nc2C3)cc1OC	x	x	1.7%	x	x	x
COC(=O)C1=C(c2ccccc2OCc2ccccc2)C[C@@H]2CC[C@H]1N2C(=O)NC1CCN(Cc2ccccc2)CC1	23.1µM*	-23.6%	u	-65.0*	u	-36.4%
Cc1ccc(S(=O)(=O)N2Cc3cc(N4CCOCC4)ccc3-n3nncc3C2)cc1	u	6.6%	-0.4%	-12.7	-28.4%	8.4%
O=C(O)C1=NOC2CN(Cc3cccc(Br)n3)CC12 (stereo not drawn)	x	x	-16.8%[6.33 µM]	x	x	x
CC(=O)Nc1cc(-c2cccc(C(=O)N(C)C)c2)cn2c(-c3cccc(C(F)(F)F)c3)cnc12	16.4µM*	u	-9.7%	-20.3	18.4µM*	-29.1%
Cc1cccc(OCC(=O)N2C[C@@H](CO)[C@H](N(C)C)C2)c1	x	x	39.7%	x	x	x
COC[C@H]1CCCN1C[C@H]1CN2CC[C@H]1C[C@@H]2CNC(=O)c1ccc(N(C)C)cc1	x	x	24.8%[176 µM]	x	x	x
O=C(Cn1cc(C(=O)c2ccccc2)c2ccccc21)Nc1ccc(Br)cc1	23.1µM*	x	-17.6%	x	u	x
COc1ccc(C2=NCC(=O)N(CC(=O)Nc3ccc(F)cc3)c3sc4c(c32)CCCC4)cc1	x	x	-3.7%	x	x	x
SMILES	DT40 TDP1 no CPT	HT1080-NT tox	12-LOX inh	IL1B secr inh	TDP1 cell CPT	HT1080 IDH1KD tx
C[C@H](CO)N1C[C@H](C)[C@@H](CN(C)Cc2ccc(Cl)c(Cl)c2)Oc2c(NC(=O)c3ccncc3)cccc2C1=O	u	u	15.5%	-5.1	20.6µM*	0.5%
COCCNC(=O)c1c(NC(=O)c2ccco2)n(Cc2ccccc2)c2nc3ccccc3nc12	20.6µM*	-19.0%	u	-8.4	u	-9.4%
c1ccc(-c2ccncc2)cc1	-1.3%	u	2.0%	-8.5	7.3%	0.5%
COP(=O)(OC)c1nc(-c2cccc3ccccc23)oc1N1CCOCC1	18.4µM*	-7.2%	u	-10.9	-15.2%	-12.6%
C=CCCC[C@@H]1OC(=O)CNC(=O)C([C@@H](C)CC)NC(=O)[C@@H]2CCCN2C(=O)C([C@@H](C)CC)OC(=O)[C@H](Cc2ccccc2)N(C)C(=O)[C@H](C(C)C)NC(=O)C1(C)C (stereo partly drawn)	16.4µM*	u	-0.8%	-52.4*	13µM*	u
c1ccc(CCc2ccc3n2Cc2cnnn2-c2ccccc2-3)cc1	u	u	9.3%	-57.6*	6.51µM*	u
CCCS(=O)(=O)Nc1ccc(=O)n2c1[C@@H]1C[C@@H](CN(C(=O)COc3ccccc3)C1)C2	x	x	-27.6%	x	x	x
C#CCN(C)C[C@H]1CN2CC[C@H]1C[C@@H]2CNC(=O)NC(C)C	x	x	34.3%[176 µM]	x	x	x
Cc1[nH]nc2c1C(c1ccc(-c3cccc(Cl)c3)o1)SCC(=O)N2 (stereo not drawn)	x	x	-40.8%	x	x	x
CCOC(=O)C1=C(Cc2ccc(Cl)cc2)C(=O)c2ccccc2C1=O	4.61µM*	11.2µM*	x	-88.8*	4.61µM*	10µM*
CCN(CCCl)Cc1ccccc1Br	u	28.7%	-14.2%	19.7	16.4µM*	4.9%
Cc1ccc(C(O)(c2ccc(C)c(C)c2)C2CN3CCC2CC3)cc1C (stereo not drawn)	2.31µM*	u	u	-86.2*	3.66µM*	u
CC(=O)OC1CC2(O)[C@@H]3CCC4CC(OC5CC(O)C(OC6CC(O)C(OC7CC(O)C(O)C(C)O7)C(C)O6)C(C)O5)CCC4(C)[C@H]3CCC2(C)C1C1=CC(=O)OC1 (stereo partly drawn)	x	x	-65.6%	x	x	x
O=C(NCCCN1CCCC1)c1ccc2c(c1)N(Cc1cccc(Cl)c1)C(=O)c1ccccc1S2=O (stereo not drawn)	u	16.4µM*	-18.5%	-15.7	u	u
O=C(Nc1ccc(Cl)cc1)N1CC2CC(C1)c1cccc(=O)n1C2 (stereo not drawn)	-25.1%	-0.8%	3.5%	-1.0	-2.6%	-24.3%
CCOC(=O)C1=C(c2ccccc2)N=c2s/c(=C\c3ccc(O)cc3)c(=O)n2C1c1cccs1 (stereo not drawn)	16.4µM*	u	-7.6%[57.4 µM]	-78.4*	11.6µM*	u
Cc1nc(-c2ccco2)cc([C@H]2CN3CC[C@H]2C[C@@H]3CNCc2ccccc2)n1	x	x	67.0%[176 µM]	x	x	x
CCOC(=O)[C@]12Cc3c(cc(OC)c(OC)c3OC)[C@H]1N(C)C(=O)c1ccccc12	20.6µM*	10.7%	91.5%	-54.8*	u	1.1%
